# High-throughput results: PubChem, The Scripps Research Institute Molecular Screening Center
# An excerpt weighted towards active compounds, which were near 3.5% of everything screened.
# TEAD-YAP block – TEAD-YAP interaction inhibition | HEK-TIYL cells, TEAD-Gal4/YAP UAS-luciferase luminescence | inhibition, % at 9.12 µM | 1.4% of 640,000 active; in the data active = inhibition above about 32%
# MITF primary – human MITF inhibition, primary screen; O75030; 0.91% of 650,000 active; inhibition, % at 2.6 µM; AlphaScreen MITF homodimerization, bead proximity signal; in the data active = inhibition above about 50%
# FBW7 act – human FBW7 E3 ligase activation, primary screen. AlphaScreen FBW7–phospho-cyclin E peptide binding, activator screen. Q969H0. normalized activity (activation), % at 26.1 µM. 0.13% of 650,000 active; in the data active = normalized activity above about 1.9%;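 also: purified mutant Fbw7 with reduced substrate affinity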
# Target sequence (Q969H0 whole entry, looked up): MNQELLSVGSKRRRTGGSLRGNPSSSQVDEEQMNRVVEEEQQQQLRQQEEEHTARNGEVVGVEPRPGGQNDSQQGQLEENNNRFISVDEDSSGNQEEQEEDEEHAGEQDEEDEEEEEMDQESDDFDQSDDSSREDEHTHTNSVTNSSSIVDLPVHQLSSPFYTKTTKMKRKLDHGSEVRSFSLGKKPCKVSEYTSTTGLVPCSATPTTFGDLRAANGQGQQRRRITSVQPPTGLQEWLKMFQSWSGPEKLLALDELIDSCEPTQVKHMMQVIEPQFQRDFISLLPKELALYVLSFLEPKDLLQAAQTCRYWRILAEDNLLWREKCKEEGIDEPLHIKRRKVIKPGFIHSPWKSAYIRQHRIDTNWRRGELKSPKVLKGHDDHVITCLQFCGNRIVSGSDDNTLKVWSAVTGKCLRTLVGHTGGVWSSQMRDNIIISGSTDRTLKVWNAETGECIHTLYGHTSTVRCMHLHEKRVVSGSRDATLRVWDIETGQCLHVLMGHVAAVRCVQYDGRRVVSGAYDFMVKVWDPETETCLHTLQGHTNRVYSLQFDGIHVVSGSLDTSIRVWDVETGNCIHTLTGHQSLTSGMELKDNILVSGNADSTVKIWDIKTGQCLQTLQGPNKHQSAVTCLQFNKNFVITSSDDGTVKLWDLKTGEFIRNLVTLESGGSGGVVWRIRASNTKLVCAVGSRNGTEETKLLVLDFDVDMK
# GPR151 activ – human GPR151 activation; PathHunter beta-arrestin GPR151 cells, luminescence; activation, % at 11.2 µM; 1% of 650,000 active; in the data active = activation above about 4.9%
# Numbers stand for hits; n = inactive; ! = not active in a repeat.
SMILES,TEAD-YAP block,MITF primary,FBW7 act,GPR151 activ
COc1ccc2c(c1)CC(C(=O)Nc1ccc(-c3cn[nH]c3)cc1C(=O)NCC#N)CO2 (configuration not stated),n,n,20,n
CNC(=O)c1ccccc1Nc1cc(Nc2ccc(N3CCC(N(C)C)C3)cc2OC)ncc1C#N (configuration not stated),44,n,n,n
Cc1cccc(NC(=O)c2sc3nc(C)cc(C)c3c2N)n1,84,n,n,n
O=C1NC2(CCCCC2)C(=O)N1/N=C/c1cccnc1,n,n,n,n
CC(=O)N(/N=C1\Sc2ccccc2C1=O)c1cccc(C)c1,n,n,n,n
O=c1oc2ccc3ccccc3c2cc1-c1cn2c(n1)sc1cc(Cl)ccc12,n,n,n,n
CCOc1ccc(NC(=O)c2ccc(F)c(S(=O)(=O)NC3CCCC3)c2)cc1,69,n,n,n
Cc1nnc2n1CCN(C(=O)/C(F)=C/c1ccccc1)CC2,n,n,1.9,n
COc1ccc(CCNc2cc(C)nc(Nc3ccncc3)n2)cc1,n,n,n,n
CC1CCN(S(=O)(=O)c2cccc(C(=O)Oc3cccc(NC(=O)c4ccccc4)c3)c2)CC1,37,n,n,n
Fc1cc(-c2nc(Nc3ccc(Cn4ccnc4)cc3)ncc2F)cc(N2CCOCC2)c1,89,n,n,n
Cc1cc(NCc2ccccc2)nc(Nc2ccc(N3CCOCC3)cc2)n1,49.4,n,n,n
CC(Oc1ccc(Br)cc1Cl)C(=O)Nc1ccncc1 (configuration not stated),48,n,n,n
O=C(NC1CC1)c1ccc(-c2nc(NCc3nc4ccccc4[nH]3)c3ncn(-c4ccsc4)c3n2)cc1,87,n,n,n
Cc1nc2sccn2c1C(=O)Nc1cccc(Oc2ccccc2)c1,n,n,n,n
O=C1C(=O)N(Cc2cccc3ccccc23)c2ccc([N+](=O)[O-])cc21,35,n,n,n
O=CC12c3ccccc3C(c3ccccc31)C1C(=O)N(c3ccc(Cl)cc3)C(=O)C12 (configuration not stated),44.4,n,n,n
COc1cccc(Nc2nnc(SCC(=O)NNC(=O)C3CC3)s2)c1,n,n,n,n
O=C(NN1C(=O)C2C3C=CC(C3)C2C1=O)c1ccncc1 (configuration not stated),n,n,n,n
COC(=O)c1ccc(-c2nc3cc(Cl)c(N)cc3s2)cc1,47.1,n,n,n
O=C(NNC1=NCCC1)c1ccc(Br)cc1,n,n,n,n
COc1ccc(C(=O)Nc2sc3c(c2C(=O)O)CCC3)cc1,40,n,n,n
CCC(=O)Nc1sc(C(=O)NC2CCCCC2)c(C)c1C(=O)OC,37,n,n,n
COc1ccc(C2C(C#N)=C(N)N(c3ccc(Cl)cc3)C3=C2C(=O)CCC3)cc1 (configuration not stated),n,n,n,n
Cc1cnc(Nc2ccc(N3CCOCC3)cc2)nc1NCc1cccnc1,n,n,n,n
SMILES,TEAD-YAP block,MITF primary,FBW7 act,GPR151 activ
CCCC(=O)NC(c1ccccc1Cl)c1ccc2cccnc2c1O (configuration not stated),94.9,52.7,n,n
O=C1Cc2cc(S(=O)(=O)NC3CCCC3)ccc2N1,n,n,n,n
CCOC(=O)C1=C(C)N=c2s/c(=C\c3ccncc3)c(=O)n2C1c1ccccc1Cl (configuration not stated),n,n,n,n
O=C(CCn1cncn1)N1CCC[C@@H]2CN(Cc3ccc(F)cc3)CC[C@H]21,n,n,n,n
CC1CCN(S(=O)(=O)c2cccc(C(=O)Nc3ccccc3C(=O)Nc3ccccc3)c2)CC1,n,n,n,n
CNC(=O)c1cncnc1Nc1cc(NC(=O)Cc2ccc(OC)cc2)ncc1C(F)(F)F,54,n,n,n
CC1(C)CC(=O)C2=C(C1)Nc1ccccc1N(C(=O)Cc1ccc(F)cc1)C2c1cccs1 (configuration not stated),n,n,n,n
O=C(Nc1ccc2sccc2c1)c1ccc2c(c1)OCO2,72,n,n,n
O=C(Nc1ccc(N2CCOCC2)cc1)c1ccc2nc(Nc3ccncn3)sc2c1,n,n,n,n
Fc1cc(-c2nc(Nc3ccc(CN4CCCCC4)cc3)ncc2F)cc(N2CCOCC2)c1,92,n,n,n
CN1CCC(=NNC(=O)c2c[nH]c3ccccc23)CC1,n,n,n,n
CCC1(CC)NC(=O)N(CC(=O)N(C)Cc2cc(Br)ccc2OC)C1=O,n,n,n,n
OCc1ccc(-c2cnc3c(NCC4CC4)nccn23)cc1,n,n,n,n
CCc1nc2nc(C)cc(N3CCN(c4ccccc4OC)CC3)n2n1,34,n,n,n
COc1ccc(CC2(NC(=O)c3ccc(Cl)cc3)N=C3C=C(C)C=CN3C2=O)cc1 (configuration not stated),n,n,n,n
O=C(OCCN1C(=O)c2ccccc2C1=O)c1cccc([N+](=O)[O-])c1,n,n,n,n
O=C(CSc1nnnn1C1CC2CCC1C2)Nc1ccnc2ccccc12 (configuration not stated),61,n,n,n
CCOC(=O)N1CCc2c(sc(NC(=O)/C=C/c3ccc([N+](=O)[O-])cc3)c2C#N)C1,n,n,n,n
Fc1cnc(N/N=C/c2cccs2)nc1N1CCOCC1,45,n,n,n
Cc1ccc(/C=C/C(=O)C2C(=O)c3ccccc3C2=O)cc1,41.4,n,n,n
NCCNC(=O)/C(=N\O)c1ccccc1,n,n,n,n
COc1ccccc1NC(=O)CSc1nnc(NC(=O)c2ccccc2C)s1,n,n,n,n
N#CCCN(C(=O)CCl)c1ccccc1,65.4,n,n,n
COc1cccc(-c2nnc(SCC(=O)Nc3cc(Cl)ccc3OC)n2-n2cccc2)c1,52,n,n,n
COc1cc(OC)cc(C(=O)NCC2CCCN(C(=O)c3cscn3)C2)c1 (configuration not stated),n,n,n,n
SMILES,TEAD-YAP block,MITF primary,FBW7 act,GPR151 activ
CC(C)Oc1ccc(C(=O)Nc2nccs2)cc1,51.9,n,n,n
COc1ccc(OC)c(NC(=O)NCc2ccc(Cl)cc2)c1,n,n,n,n
CCN(CC)C(=O)C1CCCN(c2nc(NCCN(C(C)C)C(C)C)c3ncn(Cc4ccc(C(F)(F)F)cc4)c3n2)C1 (configuration not stated),n,n,n,n
CCN(CC)C(=O)C1CCCN(c2nc(NCCO)c3ncn(-c4ccccc4)c3n2)C1 (configuration not stated),n,n,n,n
O=C(CSc1nnc2ccc(-c3cccnc3)nn12)N1CCCc2ccccc21,n,n,1.9,n
CC(=O)N1CCN(CC(=O)NC(c2ccccc2)c2ccccc2)CC1,n,n,6.2,n
COc1ccccc1/C=C1\SC(N2CCN(c3ccccc3)CC2)=NC1=O,n,n,n,n
COc1ccc(Nc2nc3nonc3nc2N/N=C(\C)c2nonc2C)cc1,52,n,n,n
Nc1ccc2oc(-c3cc(I)ccc3Cl)nc2c1,34,n,n,n
Cn1cccc1/C=C(/NC(=O)c1cccs1)C(=O)NCCO,n,n,n,n
COc1ccc(/C=C2\C(=O)Nc3ccc(Br)cc32)c(OC)c1OC,52.8,n,n,n
CN(CCc1ccccc1)C(=O)c1ccc2c(c1)CC(c1nc3ccc(-c4ccnc(N)n4)cc3[nH]1)CO2 (configuration not stated),73.3,n,n,n
COc1ccc(-c2cnc(SCC(=O)Nc3cccc(F)c3)n2C)cc1,33,n,n,n
